The target of experiment [1] is Mitogen-activated protein kinase 10 (Homo sapiens) (UniProt P53779). As to conditions: at 10 µM.
Experiment [2] deals with Vascular endothelial growth factor receptor 2 (Homo sapiens) (UniProt P35968). As to conditions: at 1 µM.
Experiment [3] shares this target. Particulars: at 10 µM.
The target in experiment [4] is LIM domain kinase 1 (Homo sapiens) (UniProt P53667). As to conditions: at 1 µM.
Experiment [5] shares this target. As to conditions: at 10 µM.
Experiment [6] has as its target T1, Serine/threonine-protein kinase STK11 (Homo sapiens) (UniProt Q15831).
T1 sequence (whole entry): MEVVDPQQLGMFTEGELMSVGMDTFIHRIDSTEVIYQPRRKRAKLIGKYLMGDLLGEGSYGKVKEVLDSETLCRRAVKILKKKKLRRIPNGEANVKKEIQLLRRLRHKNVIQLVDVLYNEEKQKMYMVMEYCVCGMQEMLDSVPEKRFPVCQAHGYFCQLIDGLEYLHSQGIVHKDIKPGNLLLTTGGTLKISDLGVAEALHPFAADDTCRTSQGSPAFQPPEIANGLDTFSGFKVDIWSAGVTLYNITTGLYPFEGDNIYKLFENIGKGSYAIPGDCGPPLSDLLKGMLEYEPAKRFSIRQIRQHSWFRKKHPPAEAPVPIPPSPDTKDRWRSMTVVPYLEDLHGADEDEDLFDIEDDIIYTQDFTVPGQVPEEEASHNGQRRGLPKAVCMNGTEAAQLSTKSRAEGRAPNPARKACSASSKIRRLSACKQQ
Particulars: at 1 µM.

The target of experiment [7] is T1, Serine/threonine-protein kinase STK11 (Homo sapiens). As to conditions: at 10 µM.
In experiment [8] the target is Serine/threonine-protein kinase 10 (Homo sapiens) (UniProt O94804). As to conditions: at 1 µM.
Chain of Serine/threonine-protein kinase 10 (Homo sapiens) (O94804 whole entry, looked up): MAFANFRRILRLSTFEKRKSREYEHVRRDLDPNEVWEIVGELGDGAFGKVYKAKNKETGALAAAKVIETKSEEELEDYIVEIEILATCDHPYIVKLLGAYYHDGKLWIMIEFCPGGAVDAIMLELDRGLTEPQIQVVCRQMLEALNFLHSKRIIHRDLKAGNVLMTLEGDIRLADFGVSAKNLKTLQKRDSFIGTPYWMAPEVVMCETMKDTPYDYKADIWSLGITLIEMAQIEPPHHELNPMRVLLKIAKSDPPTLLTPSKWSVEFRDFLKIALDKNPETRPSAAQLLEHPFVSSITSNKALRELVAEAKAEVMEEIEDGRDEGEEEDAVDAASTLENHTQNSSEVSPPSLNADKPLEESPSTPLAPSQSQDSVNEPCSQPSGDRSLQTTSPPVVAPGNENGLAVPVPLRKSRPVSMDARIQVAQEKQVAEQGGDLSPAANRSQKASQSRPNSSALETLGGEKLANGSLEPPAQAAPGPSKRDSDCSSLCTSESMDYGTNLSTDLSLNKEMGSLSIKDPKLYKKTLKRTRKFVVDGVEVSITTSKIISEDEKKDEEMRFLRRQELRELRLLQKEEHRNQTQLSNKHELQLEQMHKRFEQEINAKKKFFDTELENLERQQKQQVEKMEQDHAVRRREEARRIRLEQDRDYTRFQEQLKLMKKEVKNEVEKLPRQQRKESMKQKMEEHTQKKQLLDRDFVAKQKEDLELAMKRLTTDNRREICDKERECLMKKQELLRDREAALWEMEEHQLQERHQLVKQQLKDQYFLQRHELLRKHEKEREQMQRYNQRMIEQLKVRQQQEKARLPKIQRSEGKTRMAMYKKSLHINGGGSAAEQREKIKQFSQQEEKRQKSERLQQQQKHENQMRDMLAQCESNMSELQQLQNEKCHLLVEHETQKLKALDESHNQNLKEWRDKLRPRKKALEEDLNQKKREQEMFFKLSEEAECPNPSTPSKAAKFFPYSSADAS
Experiment [9] has the same target. Particulars: at 10 µM.
In experiment [10] the target is Tyrosine-protein kinase Lck (Homo sapiens) (UniProt P06239). Particulars: at 1 µM.
Chain of Tyrosine-protein kinase Lck (Homo sapiens) (P06239 2-509 limits assumed): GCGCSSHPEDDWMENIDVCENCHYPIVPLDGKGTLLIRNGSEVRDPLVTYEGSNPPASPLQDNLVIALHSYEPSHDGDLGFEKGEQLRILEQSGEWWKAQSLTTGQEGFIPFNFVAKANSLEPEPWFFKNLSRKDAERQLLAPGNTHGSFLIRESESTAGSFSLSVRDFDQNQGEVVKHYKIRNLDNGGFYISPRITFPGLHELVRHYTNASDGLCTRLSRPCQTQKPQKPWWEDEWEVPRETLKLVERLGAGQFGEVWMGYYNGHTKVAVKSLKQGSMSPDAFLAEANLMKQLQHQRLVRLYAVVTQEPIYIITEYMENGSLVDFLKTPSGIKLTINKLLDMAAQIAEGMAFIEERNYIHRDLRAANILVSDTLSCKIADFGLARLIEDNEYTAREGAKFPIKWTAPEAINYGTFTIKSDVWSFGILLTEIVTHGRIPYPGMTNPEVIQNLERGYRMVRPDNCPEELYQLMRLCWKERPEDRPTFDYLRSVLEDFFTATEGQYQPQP

Chain of LIM domain kinase 1 (Homo sapiens) (P53667 whole entry, looked up, the tested form may be a part): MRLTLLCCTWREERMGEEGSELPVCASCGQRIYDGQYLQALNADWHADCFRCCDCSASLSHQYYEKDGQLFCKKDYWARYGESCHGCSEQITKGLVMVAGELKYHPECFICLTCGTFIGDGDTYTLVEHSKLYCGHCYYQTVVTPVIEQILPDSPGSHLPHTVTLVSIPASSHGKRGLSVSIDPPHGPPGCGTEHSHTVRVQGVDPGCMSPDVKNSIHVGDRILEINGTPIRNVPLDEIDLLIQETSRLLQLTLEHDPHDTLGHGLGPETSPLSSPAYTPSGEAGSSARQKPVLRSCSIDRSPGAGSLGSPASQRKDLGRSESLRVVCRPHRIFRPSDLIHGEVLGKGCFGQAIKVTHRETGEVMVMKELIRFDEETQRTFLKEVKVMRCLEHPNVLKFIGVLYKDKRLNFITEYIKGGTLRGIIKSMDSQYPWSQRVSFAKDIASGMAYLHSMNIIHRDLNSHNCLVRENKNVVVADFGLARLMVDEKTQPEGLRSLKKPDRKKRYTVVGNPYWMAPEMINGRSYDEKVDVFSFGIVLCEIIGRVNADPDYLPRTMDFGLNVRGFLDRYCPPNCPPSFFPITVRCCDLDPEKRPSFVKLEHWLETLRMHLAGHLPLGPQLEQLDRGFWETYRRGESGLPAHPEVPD
Chain of Vascular endothelial growth factor receptor 2 (Homo sapiens) (P35968 whole entry): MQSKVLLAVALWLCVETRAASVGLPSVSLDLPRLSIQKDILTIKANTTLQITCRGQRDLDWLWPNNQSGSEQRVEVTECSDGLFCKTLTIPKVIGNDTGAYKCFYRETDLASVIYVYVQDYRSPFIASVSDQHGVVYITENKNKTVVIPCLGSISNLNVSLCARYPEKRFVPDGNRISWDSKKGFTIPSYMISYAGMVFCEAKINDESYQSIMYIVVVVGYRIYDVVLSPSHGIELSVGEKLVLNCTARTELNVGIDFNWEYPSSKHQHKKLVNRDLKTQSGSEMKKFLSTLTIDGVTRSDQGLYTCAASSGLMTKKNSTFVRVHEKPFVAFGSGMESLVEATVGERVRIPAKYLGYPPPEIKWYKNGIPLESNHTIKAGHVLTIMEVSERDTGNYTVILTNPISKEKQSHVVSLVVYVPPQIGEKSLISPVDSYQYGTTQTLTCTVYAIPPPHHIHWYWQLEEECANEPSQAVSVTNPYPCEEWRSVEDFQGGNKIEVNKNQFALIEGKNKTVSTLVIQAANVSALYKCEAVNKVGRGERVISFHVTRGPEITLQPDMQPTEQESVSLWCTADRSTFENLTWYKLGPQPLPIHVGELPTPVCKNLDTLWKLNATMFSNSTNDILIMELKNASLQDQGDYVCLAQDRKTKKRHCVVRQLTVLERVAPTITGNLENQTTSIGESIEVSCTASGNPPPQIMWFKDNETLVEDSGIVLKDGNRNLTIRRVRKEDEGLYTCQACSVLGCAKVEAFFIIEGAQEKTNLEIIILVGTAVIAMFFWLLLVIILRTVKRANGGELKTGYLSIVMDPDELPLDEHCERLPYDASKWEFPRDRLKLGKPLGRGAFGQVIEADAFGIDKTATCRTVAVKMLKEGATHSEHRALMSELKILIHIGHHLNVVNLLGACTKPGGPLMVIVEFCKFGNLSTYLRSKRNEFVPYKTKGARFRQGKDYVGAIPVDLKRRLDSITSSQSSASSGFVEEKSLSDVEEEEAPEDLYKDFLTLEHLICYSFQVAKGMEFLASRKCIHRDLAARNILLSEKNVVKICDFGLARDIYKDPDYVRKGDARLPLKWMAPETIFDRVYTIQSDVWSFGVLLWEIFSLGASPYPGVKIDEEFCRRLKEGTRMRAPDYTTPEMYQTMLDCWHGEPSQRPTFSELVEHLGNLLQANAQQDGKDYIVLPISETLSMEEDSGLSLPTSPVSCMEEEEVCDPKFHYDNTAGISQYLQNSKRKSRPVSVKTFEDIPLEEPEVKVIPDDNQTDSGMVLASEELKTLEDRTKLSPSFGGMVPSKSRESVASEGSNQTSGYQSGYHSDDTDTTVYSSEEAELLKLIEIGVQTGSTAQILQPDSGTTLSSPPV
Chain of Mitogen-activated protein kinase 10 (Homo sapiens) (P53779 whole entry): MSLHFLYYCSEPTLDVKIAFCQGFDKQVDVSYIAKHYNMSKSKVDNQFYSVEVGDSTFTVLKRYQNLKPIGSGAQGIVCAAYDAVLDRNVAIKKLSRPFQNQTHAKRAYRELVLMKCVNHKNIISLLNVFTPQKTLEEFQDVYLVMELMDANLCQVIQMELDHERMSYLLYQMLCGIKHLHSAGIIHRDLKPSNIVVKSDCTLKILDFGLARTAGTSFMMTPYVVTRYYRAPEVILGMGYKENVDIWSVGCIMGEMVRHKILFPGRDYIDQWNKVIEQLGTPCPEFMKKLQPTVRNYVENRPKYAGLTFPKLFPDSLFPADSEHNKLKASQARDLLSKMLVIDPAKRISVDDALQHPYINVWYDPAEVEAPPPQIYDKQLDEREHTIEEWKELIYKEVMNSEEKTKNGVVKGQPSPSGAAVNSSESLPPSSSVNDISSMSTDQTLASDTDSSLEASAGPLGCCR

Consider `CCCC(=O)Oc1ccc2[nH]c(C(=O)c3cc4ccccc4[nH]3)cc2c1`, for which the residual activity in experiment [1] amounted to 69%; in experiment [2] it was 94%; in experiment [3], 70%; in experiment [4] it was 98%; in experiment [5], 80%; in experiment [6], 98%. Further, the residual activity in experiment [7] amounted to 96%; in experiment [8] it was 85%; in experiment [9], 96%; in experiment [10], 89%.

As for `COc1cc2c(cc1OC)-c1n[nH]c(Nc3cccc(F)c3)c1C2`, the residual activity in [1] worked out at 33%; in experiment [2], 75%; in experiment [3], 25%; in experiment [4], 13%; in [5], 2%; in experiment [8] it was 59%. In addition, the residual activity in experiment [9] stood at 37%.

Turning to `O=c1cc(N2CCOCC2)oc2c1ccc1ccccc12`, the residual activity in [1] turned out to be 70%; in experiment [2], 103%; in experiment [3], 87%; in experiment [4], 108%; in experiment [5], 92%; in experiment [6], 102%. Besides, the residual activity was 93% in [7], 98% in [8] and 91% in experiment [9].

Turning to `COc1cc2ncnc(Nc3cccc(Cl)c3)c2cc1OC`, the residual activity came to 50% in experiment [1]; 60% in [2]; 16% in experiment [3]; 111% in experiment [4]; 41% in experiment [5]; 100% in [6]. Further, the residual activity in experiment [7] came out at 101%; in experiment [8], 24%; in experiment [9], 8%; in [10], 52%.

For `COc1cc2nccc(Oc3ccc(NC(=S)NC(=O)c4ccccc4C)cc3)c2cc1OC`, the residual activity came to 79% in [1]; 4% in experiment [2]; 3% in experiment [3]; 60% in experiment [4]; 28% in experiment [5]; 98% in [6]. Moreover, the residual activity was found to be 90% in [7], 6% in experiment [8], 7% in experiment [9] and 1% in experiment [10].

Take `c1ccc(-c2cnc(Nc3ccc(OCCN4CCCC4)cc3)s2)cc1`: the residual activity turned out to be 36% in experiment [1]; 10% in experiment [2]; 4% in experiment [3]; 64% in experiment [4]; 16% in [5]; 108% in experiment [6]. Further, the residual activity in experiment [7] is 103%; in [8], 75%; in [9], 55%; in experiment [10], 58%.

For the compound `O=C(NC(NC(=S)Nc1ccc(F)c([N+](=O)[O-])c1)C(Cl)(Cl)Cl)C(c1ccccc1)c1ccccc1` (configuration not stated), the residual activity turned out to be 79% in [1]; 104% in experiment [2]; 102% in experiment [3]; 90% in [4]; 75% in [5]; 98% in experiment [6]. For the same compound, the residual activity in experiment [7] turned out to be 103%; in experiment [10], 95%.

In the case of `CC(C)(C)c1nc2c3ccc(F)cc3c3c(=O)[nH]ccc3c2[nH]1`, the residual activity in experiment [1] is -7%; in experiment [2] it was 65%; in [3], 24%; in experiment [4], 98%; in experiment [5], 63%; in [8], 72%. Moreover, the residual activity in experiment [9] came to 32%.

Turning to `CC(C)(C)n1nc(Cc2cccc3ccccc23)c2c(N)ncnc21`, the residual activity in experiment [1] was -1%; in experiment [2], 69%; in experiment [3], 14%; in experiment [4] it was 101%; in experiment [5] it was 69%; in experiment [6] it was 91%. Besides, the residual activity in experiment [7] is 61%; in [8] it was 80%; in experiment [9], 41%; in experiment [10] it was 36%.

Regarding `Nc1ncnc2c1c(-c1ccc(Oc3ccccc3)cc1)cn2C1CCCC1`, the residual activity in [1] turned out to be 81%; in experiment [2], 24%; in [3] it was 3%; in experiment [4], 72%; in [5], 13%; in [6], 105%. The residual activity in experiment [7] turned out to be 91%; in [8], 73%; in experiment [9] it was 38%; in experiment [10], 1%.

As for `Nc1nc(Nc2ccc(S(N)(=O)=O)cc2)nn1C(=O)c1c(F)cccc1F`, the residual activity came to 12% in experiment [1]; 33% in experiment [2]; 4% in experiment [3]; 12% in experiment [4]; 2% in experiment [5]; 99% in experiment [6]. The residual activity turned out to be 95% in experiment [7], 17% in [8], 6% in [9] and 58% in experiment [10].

With `Nc1ncnc2[nH]nc(Nc3ccc(F)cc3)c12`, the residual activity in [1] is 92%; in experiment [2], 97%; in experiment [3], 54%; in experiment [4] it was 90%; in experiment [5], 58%; in experiment [6] it was 102%. For the same compound, the values for the residual activity in experiment [8], in experiment [9] and in experiment [10] were 53%, 7% and 49%, respectively.

Take `CN(C)S(=O)(=O)c1ccc2c(c1)/C(=C/c1cc3c([nH]1)CCCC3)C(=O)N2`: the residual activity was determined as 81% in experiment [1]; 51% in [2]; 40% in experiment [3]; 90% in experiment [4]; 77% in experiment [5]; 99% in experiment [6]. The residual activity in [7] is 96%; in experiment [8] it was 63%; in [9], 78%.

For the compound `Cn1sc(=O)n(Cc2ccccc2)c1=O`, the residual activity in [1] was found to be 94%; in [2] it was 99%; in experiment [3], 91%; in experiment [4], 86%; in [5] it was 79%; in experiment [6], 97%. The residual activity in experiment [7] is 93%; in experiment [8] it was 95%; in experiment [9] it was 95%.

As to `O=c1cc(N2CCNCC2)oc2c(-c3ccccc3)cccc12`, the residual activity in experiment [1] turned out to be 89%; in [2], 100%; in [3], 89%; in experiment [4] it was 92%; in experiment [5], 86%; in experiment [6], 97%. Besides, the figures for the residual activity in [7], in experiment [8] and in experiment [9] were 92%, 95% and 89%, respectively.

Values taken from ChEMBL document CHEMBL2218924, “A broad activity screen in support of a chemogenomic map for kinase signalling research and drug discovery” (Biochem J, 2013).
